# Reference: PubChem BioAssay AID1117271 (Broad Institute, 2014)
# Entries with a potency or affinity are not part of this list. Activity calls are given as the source filed them. How the calls were made is not given here.
# Assay: inhibitors of orthopox intermediate gene expression, dose response, cell-based, single fluorophore reporter, dry powder (AID 1117271)
structure (smiles),measurement,value
COc1ccccc1-c1ccc(CN(C)C[C@@H]2Oc3cc(C#C[C@@H](C)O)ccc3S(=O)(=O)N([C@@H](C)CO)C[C@@H]2C)cc1,outcome,inactive
